Results as given in the antibiotic and cytotoxicity screens of Wong et al. (2023).
In all, about 39,000 compounds went through this assay and about 3,300 (8.5%) were called active. The full list was thinned out, with actives kept by preference.

system: HepG2; assay: cytotoxicity call (relative viability < 0.9); conditions: 10 µM

Compound	cytotoxicity call
CO[C@H]1CN(C)C(=O)c2cc(NC(=O)NC3CCCCC3)ccc2OC[C@@H](C)N(CCc2ccccc2)C[C@H]1C	inactive
CC(C)(C)NCC(O)COc1nsnc1N1CCOCC1.O=C(O)C=CC(=O)O (configuration not stated)	inactive
C[C@@H]1CCCCO[C@H](CN(C)C(=O)Nc2ccc(F)cc2)[C@H](C)CN([C@@H](C)CO)C(=O)c2cc(NC(=O)c3ccncc3)ccc2O1	inactive
C[C@@H]1CN([C@@H](C)CO)C(=O)c2cc(/C=C/c3ccccc3)cnc2O[C@H]1CN(C)C(=O)CN1CCOCC1	inactive
C[C@@H]1CN([C@@H](C)CO)C(=O)c2cccc(NC(=O)c3cnccn3)c2O[C@H]1CN(C)CC1CCCCC1	inactive
C[C@H](O)C#Cc1cnc2c(c1)C(=O)N([C@H](C)CO)C[C@H](C)[C@H](CN(C)C(=O)Nc1ccc(C(F)(F)F)cc1)O2	inactive
Cc1ccc(S(=O)(=O)Nc2ccc3c(c2)C(=O)N([C@@H](C)CO)C[C@@H](C)[C@@H](CN(C)S(=O)(=O)c2ccc(Cl)cc2)OCCCC[C@H](C)O3)cc1	inactive
CO[C@@H]1CN(C)C(=O)c2cc(NC(=O)c3cnccn3)ccc2OC[C@@H](C)N(CCC(F)(F)F)C[C@H]1C	inactive
NC[C@@H](O)C1CCCCC1	inactive
CC(=O)N1[C@@H]2c3ccc(-c4ccccc4)c(=O)n3C[C@H]1[C@H](CO)[C@H]2C(=O)NCCCN1CCOCC1	inactive
C[C@@H]1CCCCO[C@@H](CN(C)C(=O)Nc2ccc3c(c2)OCO3)[C@@H](C)CN([C@@H](C)CO)C(=O)c2cc(NC(=O)Nc3ccc4c(c3)OCO4)ccc2O1	inactive
C[C@H]1CCCCO[C@H](CN(C)S(=O)(=O)c2cn(C)cn2)[C@@H](C)CN([C@@H](C)CO)C(=O)c2cc(NS(=O)(=O)c3ccc(F)cc3)ccc2O1	inactive
COc1ccccc1CN1C(=O)c2ccccc2[C@](Cc2ccccc2I)(C(=O)NCCCN(C)C)[C@@H]1c1ccc(CO)cc1	active
O=C(Nc1ccc([N+](=O)[O-])cc1Cl)c1cc(Cl)ccc1O	active
C[C@@H]1CN([C@H](C)CO)C(=O)c2cc(NC(=O)Nc3ccc(F)cc3)ccc2O[C@@H](C)CCCCO[C@@H]1CN(C)Cc1ccc(C(=O)O)cc1	inactive
Cc1ccc(S(=O)(=O)N[C@@H]2CC[C@H](CC(=O)N3CCC(Cc4ccccc4)CC3)O[C@@H]2CO)cc1	inactive
C[C@H](CO)N1C[C@H](C)[C@@H](CN(C)C(=O)Nc2ccccc2)Oc2ccc(NC(=O)Nc3ccc(C(F)(F)F)cc3)cc2CC1=O	inactive
C[C@H](CO)N1C[C@H](C)[C@@H](CN(C)C(=O)CN(C)C)Oc2cc(C#Cc3ccc(F)cc3)ccc2S1(=O)=O	inactive
Cc1ccc(S(=O)(=O)Nc2ccc3c(c2)C(=O)N([C@H](C)CO)C[C@H](C)[C@H](CN(C)Cc2ccc(Oc4ccccc4)cc2)O3)cc1	inactive
C[C@@H]1CCCCO[C@@H](CN(C)C(=O)Nc2ccc3c(c2)OCO3)[C@@H](C)CN([C@@H](C)CO)C(=O)c2cc(NC(=O)NC3CCCCC3)ccc2O1	inactive
COc1ccc(CN(C)C[C@H]2OCCCC[C@H](C)Oc3ccc(NC(=O)Nc4ccc5c(c4)OCO5)cc3C(=O)N([C@@H](C)CO)C[C@H]2C)cc1	active

Compound	cytotoxicity call
COc1ccc(S(=O)(=O)N(C)C[C@@H]2OCCCC[C@H](C)Oc3ccc(NC(=O)CCC(F)(F)F)cc3C(=O)N([C@@H](C)CO)C[C@H]2C)cc1	inactive
C[C@H](CO)N1C[C@H](C)[C@@H](CN(C)Cc2ccc3c(c2)OCCN3C)OCc2ccccc2-c2c(n(C)c3ccccc23)C1=O	inactive
COCC#Cc1ccc([C@@H]2[C@@H](CO)N3C(=O)CN(C(=O)CN4CCOCC4)C[C@H]23)cc1	inactive
NNC(=O)CCCCCC(=O)NO	inactive
C[C@@H]1CCCCO[C@@H](CN(C)S(=O)(=O)c2ccc(Cl)cc2)[C@@H](C)CN([C@@H](C)CO)C(=O)c2cc(NS(=O)(=O)c3ccc(F)cc3)ccc2O1	active
COc1cccc(S(=O)(=O)N2C[C@H](O)COC[C@H]3O[C@@H](CC(=O)N4CCN(c5ccccc5)CC4)CC[C@@H]32)c1	inactive
Cc1noc(C)c1S(=O)(=O)Nc1cccc2c1O[C@H](CN(C)C(=O)Nc1ccc3c(c1)OCO3)[C@H](C)CN([C@@H](C)CO)C2=O	inactive
CCCNC(=O)Cn1c(=O)n(C)c2ccccc21	inactive
C=CCOC(=O)[C@@H]1[C@H]2C(=O)O[C@H](c3ccccc3)[C@H](c3ccccc3)N2[C@H](c2ccc(OCCOC(=O)NCCCCCC(=O)NO)cc2)[C@]12C(=O)Nc1ccccc12	inactive
C[C@@H]1CN([C@@H](C)CO)S(=O)(=O)c2ccc(C3=CCCC3)cc2O[C@@H]1CN(C)C(=O)C1CCOCC1	inactive
C[C@H]1CN([C@@H](C)CO)C(=O)Cc2cc(NS(=O)(=O)c3ccc(F)cc3)ccc2O[C@H]1CN(C)S(=O)(=O)c1ccccc1	inactive
C[C@@H]1CN([C@@H](C)CO)C(=O)Cc2cc(NC(=O)Nc3ccc(C(F)(F)F)cc3)ccc2O[C@@H]1CN(C)Cc1ccc(C(F)(F)F)cc1	active
CCC(CCC(C)C1CCC2C3CCC4CC(O)CCC4(C)C3CCC12C)C(C)C (configuration not stated)	inactive
C[C@@H]1CN([C@@H](C)CO)C(=O)Cc2cc(NC(=O)Nc3cccc4ccccc34)ccc2O[C@@H]1CN(C)S(=O)(=O)c1ccc(F)cc1	inactive
Cc1ccc(S(=O)(=O)Nc2ccc3c(c2)C(=O)N([C@@H](C)CO)C[C@@H](C)[C@@H](CN(C)C(=O)Nc2cccc4ccccc24)OCCCC[C@H](C)O3)cc1	inactive
C[C@@H]1CCCCO[C@H](CN(C)Cc2ccc(C(F)(F)F)cc2)[C@@H](C)CN([C@H](C)CO)C(=O)c2cc(NS(=O)(=O)c3ccc(Cl)cc3)ccc2O1	active
C[C@H](CO)N1C[C@H](C)[C@H](CN(C)Cc2cccc(F)c2)OCc2ccccc2-c2c(n(C)c3ccccc23)C1=O	active
CONC(=O)Nc1ccc(-c2sc3c(c2CN(C)Cc2ccccc2)c(=O)n(-c2ccccc2)c(=O)n3Cc2c(F)cccc2F)cc1	inactive
S=C(NCCCc1cnc[nH]1)NCCCN(Cc1ccc(Cl)c(Cl)c1)c1ccc(Br)cn1	active
COc1ccc([Si](C)(C)[C@H]2[C@H](CCO)O[C@@]3(C(=O)N(Cc4cccc(N(C=O)c5ccccc5)c4)c4ccccc43)[C@@H]2C)cc1	active
C[C@H]1CCCCO[C@@H](CN(C)S(=O)(=O)c2ccc(Cl)cc2)[C@@H](C)CN([C@@H](C)CO)C(=O)c2cc(NC(=O)CCC(F)(F)F)ccc2O1	inactive
